The nature of test [1]: Cell Viability - H-4-II-E (AID 543). Note: % is set by controls: 0 for no effect and ±100 for the full control effect; nearly all actives have a fitted effect of over 35% in size. In a few lines: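 Rat hepatoma H-4-II-E cells (1500/well) were plated, incubated 5 hr at 37 °C, then exposed to compounds for 40 hr at 37 °C. Cellular ATP was read by CellTiter-Glo luminescence; AC50 came from Hill-equation fits of concentration-response data.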
A short description of test [2]: Cell Viability - SH-SY5Y (AID 544). Note: nearly all actives have a fitted effect of over 55% in size. Conditions: SH-SY5Y neuroblastoma cell viability; viability change, negative = cytotoxic: at 92.2 µM (top of the series). In a few lines:
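Human neuroblastoma SH-SY5Y cells (1500/well) in complete medium were exposed to compounds for 40 hr at 37 °C; intracellular ATP was then quantified by CellTiter-Glo luminescence after 20 min at room temperature. AC50 came from Hill-equation concentration-response fits.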

Test [3] is described as follows: Cell Viability - Renal Proximal Tubule (AID 545). Note: nearly all actives have a fitted effect of over 40% in size. Put shortly:
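Primary rat renal proximal tubule cells (1000/well) were treated with compounds for 40 hr at 37 °C in complete medium. Intracellular ATP was measured by CellTiter-Glo luminescence, and AC50 values came from Hill-equation fits of concentration-response data.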

Test [4] is described as follows: Cell Viability - Mesenchymal (AID 546).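 Note: cells exposed to compound for 40 hours before reading.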 Put shortly: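 Normal human renal glomerulus-derived kidney mesenchymal cells, 1000 per well in complete medium, were treated with compounds for 40 hr at 37 °C. Viability was read as intracellular ATP by CellTiter-Glo luminescence; AC50 values came from Hill-equation fits of qHTS concentration-response data.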
Test [5] can be described thus: Cellular Toxicity (caspase-3) HepG2 (AID 654).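 Note: cells exposed to compound for 16 hours before reading; 0% = DMSO alone and 100% = caspase signal from 100 µM tamoxifen.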 In a few lines:
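HepG2 cells (1500/well) in complete medium were treated with compounds for 16 hr at 37 °C. Caspase-3/7 activity was then read as luminescence from peptide-aminoluciferin cleavage. AC50 came from Hill fits, normalized to DMSO and 100 uM tamoxifen.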

Test [6] is described as follows: Cellular Toxicity (caspase-3) Jurkat (AID 655).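 Note: cells exposed to compound for 16 h at 37 °C before reading.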 The following applies: Jurkat caspase-3 activation, luminescence; caspase-3 activation: at 92.2 µM (top of the series), DMSO = 0%, tamoxifen = 100%. Put shortly:
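Jurkat cells (5000/well) in complete medium were treated with compounds for 16 hr at 37 °C, then Caspase-Glo 3/7 luminescence was read after 20 min at room temperature. Data normalized to DMSO (basal) and 100 uM tamoxifen (100%); AC50 from Hill fit.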

Test [7] in a line: Cellular Toxicity (caspase-3) SHSY5Y (AID 657). Put shortly:
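SH-SY5Y human neuroblastoma cells (1500/well) were treated with compounds for 16 h at 37 °C, then Caspase-Glo 3/7 luminescence was read after 1 h at room temperature. Data normalized to DMSO and 10 uM staurosporine; AC50 from Hill fits.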

The nature of test [8]: Cellular Toxicity (caspase-3) BJ (AID 658).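 Note: 0% = DMSO basal and 100% = 10 µM staurosporine.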 Put shortly: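 Luminescent aminoluciferin-substrate cleavage reports caspase 3/7 activity in normal human BJ fibroblasts after 16 hr compound exposure at 37 °C. Normalized to DMSO (basal) and 10 uM staurosporine (100%); AC50 from Hill fit of concentration-response.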
Test [9] is described as follows: Cellular Toxicity (caspase-3) MRC-5 (AID 659).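 Note: 0% = DMSO basal and 100% = 10 µM staurosporine.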 In a few lines: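 Luminescence from caspase-cleaved aminoluciferin substrate (Caspase-Glo 3/7, 1 hr RT) reports caspase 3/7 activity in MRC-5 lung fibroblasts after 16 hr compound exposure. Normalized to DMSO basal and 10 uM staurosporine as 100%; AC50 from Hill fits.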
The nature of test [10]: Cellular Toxicity (caspase-3) Mesangial (AID 660).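 Note: cells exposed to compound for 16 h before the caspase read.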 Conditions: mesangial cells, normalized: DMSO 0%, 100 µM tamoxifen 100%; at 91.7 µM (top of the series). In a few lines:
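Human renal glomerular mesangial cells (1000/well) were treated with compounds for 16 h at 37 °C in complete medium, then caspase 3/7 activity was read by Caspase-Glo luminescence. Data were normalized to DMSO and 100 uM tamoxifen; AC50 from Hill fits.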

Test [11] in a line: Cellular Toxicity (caspase-3) SK-N-SH (AID 661).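 Note: 0% = DMSO basal and 100% = 10 µM staurosporine.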 Put shortly:
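SK-N-SH human neuroblastoma cells (1500/well) were treated with compounds for 16 hr at 37 °C in complete medium; caspase 3/7 activity was read by Caspase-Glo luminescence. AC50 came from Hill fits of data normalized to DMSO and 10 uM staurosporine.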

Test [12] can be described thus: Cellular Toxicity (caspase-3) H-4-II-E (AID 663).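 Note: cells exposed to compound for 16 hr before readout.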 The following applies: H-4-II-E rat hepatoma, scaled: DMSO 0%, 100 µM tamoxifen 100%; at 92.2 µM (top of the series). Put shortly:
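Luminescence from caspase-cleaved aminoluciferin substrate, read 20 min after reagent addition, reports caspase 3/7 activation in rat H-4-II-E cells after 16 hr compound exposure. Normalized to DMSO (basal) and 100 uM tamoxifen (100%); AC50 from Hill fits.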

The nature of test [13]: Cellular Toxicity (caspase-3) Hek293 (AID 664).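 Note: cells exposed to compound for 16 h at 37 °C before readout.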 The following applies: HEK293 caspase-3 activation, DMSO = 0%, 100 µM tamoxifen = 100%; at 92.2 µM (top of the series). In a few lines: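 HEK293 cells were exposed to compounds in complete medium for 16 hr at 37 °C, then caspase-3/7 activity was read by Caspase-Glo 3/7 luminescence after 20 min at room temperature. Data normalized to DMSO and 100 uM tamoxifen; AC50 from Hill fits.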

Test [14] can be described thus: Cellular Toxicity (caspase-3) N2a (AID 665).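 Note: compound exposure lasted 16 h at 37 °C before readout.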 In a few lines: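 Mouse N2a neuroblastoma cells (1500/well) were treated with compounds for 16 h at 37 °C, then caspase-3/7 activity was read by Caspase-Glo luminescence after 1 h at room temperature. Data were normalized to DMSO and 10 uM staurosporine; AC50 from Hill fits.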
Test [15] can be described thus: Cellular Toxicity (caspase-3) NIH 3T3 (AID 666).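 Note: 0% = DMSO basal and 100% = 100 µM tamoxifen stimulation.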 Put shortly:
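Mouse NIH 3T3 fibroblasts (1000 cells/well) were treated with compound for 16 hr at 37°C in complete medium; caspase-3/7 activity was read by Caspase-Glo luminescence. Normalized to DMSO and 100 uM tamoxifen; AC50 from Hill fits.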

Test [16] in a line: Cellular Toxicity (caspase-3) Renal Proximal Tubule (AID 667).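 Note: cells exposed to compound for 16 hours at 37 °C before detection; 0% = DMSO basal and 100% = 10 µM staurosporine.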 The following applies: Potency: caspase-3 activation. Put shortly:
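Primary rat proximal tubule cells, 1000/well, 5 h plating at 37 °C, then compound 16 h at 37 °C. Caspase-Glo 3/7 reagent, 1 h RT, luminescence. Normalized to DMSO (basal) and 10 uM staurosporine (100%); Hill-fit AC50.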

In test [17] the target is Cytochrome P450 3A4 (Homo sapiens) (UniProt P08684). As to the kind of experiment: qHTS Assay for Inhibitors and Substrates of Cytochrome P450 3A4 (AID 884). Note: % is set by controls: 0 for no effect and ±100 for the full control effect; nearly all actives have a fitted effect of over 50% in size. In a few lines: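 20 nM human CYP3A4 with 25 uM Luciferin-PPXE (at KM) in 200 mM KPO4, preincubated 10 min with compound; NADPH regeneration started a 60 min RT reaction. Luciferin detected by luminescence, normalized to 57 uM ketoconazole as full inhibition.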

The nature of test [18]: Cell Viability - LYMP2-001 (AID 921).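 Note: 0% = DMSO only and full inhibition = tetraoctylammonium bromide control wells; nearly all actives have a fitted effect of over 70% in size.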 Put shortly:
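Human lymphoblastoid cells (Coriell), 2500 per well, were preincubated 5 hr at 37 C, then exposed to compounds in complete medium for 24 hr at 37 C. Cellular ATP was read by CellTiter-Glo luminescence; AC50 from Hill fits of concentration-response data.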

Test [19] can be described thus: Cellular Toxicity (caspase-3) HUV-EC-C (AID 656). In a few lines: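 HUV-EC-C endothelial cells, 1000/well, were pre-incubated 5 hr at 37°C, then exposed to compounds for 16 hr at 37°C. Caspase-Glo 3/7 luminescence was read after 20 min at room temperature. AC50 came from Hill fits, normalized to DMSO and 100 uM tamoxifen.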

A number with no mark means an inactive call. Results filed as inconclusive are left out. Calls of active or inactive are those of the source. Calls come from the whole dose curve; as a rule, active = well fitted curve in the direction sought with a large enough effect; inconclusive = small, poorly fitted or top-dose-only effect, or another doubt; inactive = no such curve, though single readings can be large; an effect the other way counts as inactive or inconclusive.

Sequence of Cytochrome P450 3A4 (Homo sapiens) (P08684 whole entry, looked up): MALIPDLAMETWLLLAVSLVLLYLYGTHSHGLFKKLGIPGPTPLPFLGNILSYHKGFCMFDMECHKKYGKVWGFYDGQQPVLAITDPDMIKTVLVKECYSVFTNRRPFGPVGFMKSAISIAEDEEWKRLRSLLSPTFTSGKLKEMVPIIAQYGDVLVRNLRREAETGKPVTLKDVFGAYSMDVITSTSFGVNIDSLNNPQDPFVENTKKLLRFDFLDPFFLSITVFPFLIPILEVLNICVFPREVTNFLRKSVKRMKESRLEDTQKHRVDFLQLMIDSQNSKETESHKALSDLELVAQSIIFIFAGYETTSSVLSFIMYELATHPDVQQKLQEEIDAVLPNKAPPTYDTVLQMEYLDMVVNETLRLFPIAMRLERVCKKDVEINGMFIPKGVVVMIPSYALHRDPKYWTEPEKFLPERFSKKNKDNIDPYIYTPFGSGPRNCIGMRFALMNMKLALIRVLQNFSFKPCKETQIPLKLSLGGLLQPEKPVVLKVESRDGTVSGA

As to `CC(C)=CCC/C(C)=C/C=O`, the Potency result in test [1], in test [2], in test [3], in test [4], in [5] and in [16] was “inactive” in each case. The Potency result in test [17] and in test [18] was “inactive” each time. In addition, the caspase-3 activation is 0.822% in [6], 0.108% in test [10], 0.873% in test [12] and -2.02% in test [13]. The compound was classed as inactive in [7], in test [8], in test [9], in [11], in test [14] and in test [15].
For the compound `CC(C)(c1cc(Br)c(OCC(Br)CBr)c(Br)c1)c1cc(Br)c(OCC(Br)CBr)c(Br)c1` (stereo unspecified), the Potency result in [1], in [2], in test [3], in [4], in test [5] and in test [16] was “inactive” each time. Further, the Potency result in test [17] and in test [18] was “inactive” throughout. Also, the caspase-3 activation in test [6] is 99.2% (active); in [10] it was 0.758%; in test [12], 1.29%; in [13] it was 16.5%. For the same compound, the compound was called inactive in [19], in [7], in test [8], in test [11], in test [14] and in [15].
On to `C=C(C)C(=O)OCCCCCC`, for which the Potency result in [1], in test [2], in test [3], in [4], in test [5] and in [16] was “inactive” in each case. In addition, the Potency result in test [17] and in [18] was “inactive” each time. Moreover, the caspase-3 activation is 2.29% in [6], 0.664% in test [12] and -0.643% in test [13]. The compound was classed as inactive in [19], in [7], in test [9], in test [14] and in test [15].
Consider `CC(O)CC(C)O` (stereo unspecified), for which the Potency result in test [1], in [2], in test [3], in [4], in test [5] and in test [16] was “inactive” in each case. In addition, the Potency entry in test [18] is “inactive”. The caspase-3 activation in test [6] is 0.345%; in test [10] it was 0.0132%; in test [12], 1.09%; in [13], -0.296%. Besides, the compound was called inactive in [19], in [7], in test [9], in [11], in test [14] and in test [15].
Take `CSc1ccc(C=O)cc1`: the Potency result in test [1], in test [2], in test [3], in test [4], in test [5] and in [16] was “inactive” in each case. Moreover, the Potency entry in [17] and in test [18] was “inactive” in each case. Further, the caspase-3 activation in test [6] was 1.05%; in test [10], -0.251%; in test [12], 2.78%; in [13] it was 0.206%. The result in [19], in [7], in test [9], in test [11], in test [14] and in test [15] was inactive.
On to `Cc1ccc(C)c(O)c1`, for which the Potency result in [1], in test [2], in [3], in [4], in test [5] and in test [16] was “inactive” each time. Also, the Potency entry in test [17] and in [18] was “inactive” in each case. For the same compound, the caspase-3 activation in test [6] was 0.228%; in [12], 0.256%; in [13], 0.519%. Moreover, the compound was classed as inactive in test [19], in [7], in test [8], in [11], in [14] and in [15].
Turning to `CO[Si](CCCNCCC[Si](OC)(OC)OC)(OC)OC`, the Potency result in test [1], in test [2], in test [3], in test [4], in [5] and in test [16] was “inactive” in each case. In addition, in [18], the Potency result was “inactive”. In addition, the caspase-3 activation in test [6] is 2.91%; in test [10] it was 0.876%; in test [12] it was 0.962%; in test [13] it was -1.43%. Further, the outcome in test [19], in test [7], in [9], in [11], in test [14] and in [15] was inactive.

The values above are taken from PubChem BioAssay (NCATS).
